Source: PubChem BioAssay AID651739 (Broad Institute, 2012)
Hit rate of the full screen: of about 5,600 compounds, about 4,100 (73%) were called active. About 4% were inconclusive and are not listed. So high a share suggests a set chosen from earlier hits. These entries were drawn from the full list. Unmarked numbers belong to inactive results.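 The calls were made as follows: active = mean replicate inhibition above about 95% and at least 55% of replicates individually reaching it (limit read from the data); inconclusive = only one of the two criteria is met; inactive = neither criterion is met.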

experiment: blockers of Trypanosoma cruzi growth in host cells – cell-based, NIH3T3 host, beta-gal parasite, luminescence, cherry-pick, confirmation (AID 651739); details: T. cruzi beta-gal in NIH3T3, GalScreen luminescence, 90 h; at 8.35 µM; hits give high values

| SMILES | inhibition |
| --- | --- |
| O=C(Cc1cccnc1)N1CCCCN2[C@@H](CO)[C@H](c3ccc(C#CC4CCCC4)cc3)[C@@H]2C1 | 103% (active) |
| O=C(Cc1ccccn1)N1CCCCN2[C@@H](CO)[C@@H](c3ccc(C#Cc4ccccc4)cc3)[C@@H]2C1 | 112% (active) |
| COc1ccc(-c2ccc([C@H]3[C@H](CO)N4CCCCN(C(=O)Cc5ccncc5)C[C@@H]34)cc2)cc1 | 89.1% |
| C/C=C/c1ccc([C@H]2[C@H](CO)N3CCCCN(C(=O)Cc4ccncc4)C[C@@H]23)cc1 | 99.2% (active) |
| COc1ccc(C#Cc2ccc([C@H]3[C@H](CO)N4CCCCN(C(=O)Cc5ccccc5)C[C@@H]34)cc2)cc1 | 95.6% (active) |
